Screening results as filed in PubChem.
In the library only some 6.7% were active in any assay of this set; here they are far more common.
SW480 rerep: A quantitative high throughput screen for small molecules that induce DNA re-replication in SW480 colon adenocarcinoma cells; SW480 DNA re-replication, Hoechst DNA content imaging, 48 h; Potency, µM (series often up to 46.1 µM), without a hit: at the highest dose re-replication activation, most hits filed as activators; AID 624297, 2012; 340,000 tested, 1.8% active; also: % of control where 0% means no effect; nearly all actives have a fitted effect of over 55% in size
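Compounds, transferred as 23 nL by pin tool, were incubated with cells for 48 hr; DNA content per nucleus was then quantified by Hoechst staining and fluorescence plate imaging.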
PINK1 expr mod: A Quantitative High throughput Screen to Identify Chemical Modulators of PINK1 Expression; PINK1 immunofluorescence, high-content cytometry, 24 h; Potency, µM (top dose mostly 76.6 µM), without a hit: at the highest dose activation (PINK1 increase), hits mostly activators; 410,000 tested, 0.2% active; AID 624263, 2012; active = well fitted activation curve with a large enough effect; inconclusive = small, poorly fitted or top-dose-only effect; cell line not stated here; also: % of control where 0% means no effect; nearly all actives have a fitted effect of over 65% in size
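Stable cell line treated 24 h with compounds at 5 concentrations (CCCP controls), then fixed and immunostained for PINK1 plus nuclear and cell stains; PINK1 immunofluorescence quantified by laser-scanning microplate cytometry.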
MCF10A rerep: A quantitative high throughput screen for small molecules that induce DNA re-replication in MCF 10a normal breast cells; 350,000 tested, 2.9% active; MCF 10A DNA re-replication, Hoechst nuclear intensity, 48 h; Potency, µM (doses to about 46.1 µM), without a hit: top-dose activity, positive = re-replication, most hits filed as activators; AID 624296, 2012; also: % of control where 0% means no effect; nearly all actives have a fitted effect of over 50% in size
KB-3-1 tox: qHTS assay for MDR1-selective chemotherapeutics: Primary screen using the parental adenocarcinoma cell KB-3-1; 400,000 tested, 1.4% active; AID 1347075, 2019; Potency, µM (highest dose often 46.1 µM), usual class: cytotoxic; KB-3-1 viability, CellTiter-Glo ATP luminescence, 72 h; also: % is scaled to controls: 0 for no effect and ±100 for the full control effect; nearly all actives have a fitted effect of over 60% in size
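KB-3-1 parental drug-naive adenocarcinoma cells in DMEM/10% FBS, incubated 72 h at 37 C with pin-transferred compounds across a concentration series. Viability by CellTiter-Glo luminescence; concentration-response curves fitted after normalization.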
KB-V1 MDR tox: qHTS assay for MDR1-selective chemotherapeutics: Primary screen using the drug-selected MDR subline cells KB-V1; KB-V1 MDR cells viability, CellTiter-Glo, 72 h; Potency, µM (doses to about 46.1 µM), hits mostly cytotoxic; 400,000 tested, 3.4% active; AID 1347076, 2019; also: % is scaled to controls: 0 for no effect and ±100 for the full control effect; nearly all actives have a fitted effect of over 60% in size
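Drug-selected KB-V1 cells, grown in DMEM lacking phenol red with 10% FBS, receive compound titrations; after three days at 37 degrees C, surviving cell ATP is quantified by CellTiter-Glo luminescence and responses normalized and curve-fitted.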
An asterisk follows results filed as active; i = inactive; ? = inconclusive; . = no result given; [ ] = remark or other dose. Unless noted, calls follow the shape of the dose curve; as a rule, active = well fitted curve in the direction sought with a large enough effect; inconclusive = small, poorly fitted or top-dose-only effect, or another doubt; inactive = no such curve, though single readings can be large; an effect the other way counts as inactive or inconclusive. Potency is read from the fitted curve at half-maximal effect.

SMILES | SW480 rerep | PINK1 expr mod | MCF10A rerep | KB-3-1 tox | KB-V1 MDR tox
CNc1nc2cc([N+](=O)[O-])c([N+](=O)[O-])cc2nc1NC | -3.1% | 4.9% | 25.1% | 8.2µM* | i
Cc1c(N/C(=N/S(=O)(=O)c2ccccc2)c2ccc(Cl)cc2)c(=O)n(-c2ccccc2)n1C | -137.9% | -1.0% | -6.2% | i | 23.1µM*
CC1CN(C(=O)COC(=O)c2cc(=O)[nH]c3ccccc23)CC(C)O1 (stereo not drawn) | . | -0.9% | . | i | i
CCc1ccc(NC(=O)C(CC)Sc2nc3cc4c(cc3c(=O)n2Cc2ccco2)OCO4)cc1 (stereo not drawn) | ? | -0.5% | 18.4µM* | ? | ?
COc1ccc(NC(=O)CCCS(=O)(=O)c2nc(-c3ccc(OC)c(OC)c3)cc(C(F)(F)F)n2)cc1OC | . | 6.4% | . | . | .
O=C(Nc1cccc(F)c1)C1CC(=O)N(c2ccc(Br)cc2)C1 (stereo not drawn) | -5.9% | 2.9% | 2.2% | i | i
COc1cc2c(cc1OC)CN(C(=O)CCOc1ccccc1C)CC2 | ? | 7.4% | ? | ? | 16.4µM*
CN(C)c1ncnc2c1ncn2[C@H]1CN(Cc2ccc(-c3ccccc3)cc2)C[C@@H](CO)O1 | . | -0.5% | . | i | i
O=C(Nc1cc(Cl)ccc1Cl)N1CCN(C(=O)Nc2cc(Cl)ccc2Cl)CC1 | 9.0% | 1.4% | 11.1% | i | 14.6µM*
CCCCNS(=O)(=O)c1ccc(C)c(-c2nnc3c4ccccc4c(C)nn23)c1 | . | -0.3% | . | . | .
Nc1ccccc1C(=O)NC(=O)Nc1ccc(Oc2ncc(Br)cn2)c(Cl)c1 | 0.517µM* | 2.9% | ? | 0.206µM* | 0.13µM*
COc1ccc(C(=O)CCS(=O)(=O)c2ccc(C)cc2)cc1OC | 5.17µM* | -0.2% | ? | i | i
N#Cc1nc(-c2ccc(F)cc2)oc1NCCN1CCOCC1 | -16.0% | 1.7% | 11.7% | i | ?
O=C(Cc1ccccc1)Nc1c2c(nn1-c1cccc(Cl)c1)CS(=O)(=O)C2 | -5.4% | -1.9%[38.3 µM] | 18.9% | i | 20.6µM*
C=CCn1c(SCC(C)=O)nc2scc(-c3ccc(C)o3)c2c1=O | -5.2% | 0.1% | ? | i | i
COc1cc(=O)n2c(c1C(=O)NC(C)c1ccco1)CCN(C(=O)c1ccc(F)cc1Cl)CC2 (stereo not drawn) | . | 0.8% | . | . | .
O=C(c1ccccc1)N1CCCC(C(=O)N2CCCCCC2)C1 (stereo not drawn) | -10.1% | 0.9% | 0.0% | i | 20.6µM*
CCNC(=O)CN(CCc1ccccc1)S(=O)(=O)c1ccc(OC)cc1 | -5.9% | -2.9% | -3.4% | i | 20.6µM*
CCN(CC)C(=O)CSC(Nc1ccc(F)cc1)=C(C#N)C#N | 0.9% | -0.1% | -0.6% | i | i
Cc1ccc2[nH]c3c(=O)n(CC(=O)N(C)c4cc(Cl)ccc4C)ncc3c2c1 | . | 1.4% | . | i | i
CN(C)c1ccc(/C=C/c2ccnc3ccc([N+](=O)[O-])cc23)cc1 | . | -0.5% | . | i | i
Cn1ncc2c(Nc3cccc(F)c3)ncnc21 | . | 0.4% | . | . | .
COc1ccc(CN2CCN(c3cc(C)nc4c5c(C)cc(C)nc5nn34)CC2)cc1F | 8.7% | 16.8% | 4.4% | i | 2.31µM*
O=C(NCc1ccccc1)C(c1ccc(F)cc1)N(Cc1cccs1)C(=O)c1cnccn1 (stereo not drawn) | 2.5% | 2.0% | 2.8% | i | i
O=C1CC(/C=C/c2ccccn2)=Nc2ccccc2N1 | ? | -0.4% | -1.4% | 18.4µM* | ?
SMILES | SW480 rerep | PINK1 expr mod | MCF10A rerep | KB-3-1 tox | KB-V1 MDR tox
CCCCC(=NCCc1c(C)[nH]c2ccccc12)C1=C(O)CC(c2ccccc2)CC1=O (stereo not drawn) | 10.3µM* | 1.6% | 8.2µM* | 13µM* | 9.2µM*
CNS(=O)(=O)c1cn(CC(=O)N2CCN(c3cccc(C)c3C)CC2)cc1S(=O)(=O)NC | . | 1.6% | . | i | i
O=C(NCc1ccccc1)c1cccc(COc2ccc(Cl)cc2)c1 | 8.8% | -0.4% | 8.5% | i | 18.4µM*
O=C(N[C@H]1C/C=C\C[C@@H](CC(=O)N(CCO)Cc2ccccc2)C(=O)NC[C@H](c2ccccc2)OC1=O)OCC1c2ccccc2-c2ccccc21 | 4.9% | 0.1% | 6.51µM* | ? | i
COc1ncc2nc(CCc3ccccc3)c(=O)n(C3CC3)c2n1 | . | -0.3% | . | . | .
CCc1nn2c(=O)cc(COC(=O)c3ccc(SC)cc3OC)nc2s1 | -6.5% | -1.2% | -6.5% | i | 10.3µM*
CCOc1cc(/C=C/c2cc(C(F)(F)F)[nH]c(=O)n2)ccc1O | ? | -0.9% | ? | ? | i
COc1ccc(-c2sc3ccc(N4CCOCC4)cc3c2C#CC(C)(C)O)cc1 | -14.2% | 10.0% | 4.6% | i | i
COc1ccc(CCNc2cn[nH]c(=O)c2Cl)cc1OC | -7.5% | 4.2% | -10.8% | i | i
Fc1ccc2c(c1)C1OCCCC1C(c1ccccc1)N2 (stereo not drawn) | ? | 11.5% | 6.51µM* | i | i
O=C(COC(=O)c1cc([N+](=O)[O-])ccc1N1CCOCC1)Nc1ccc(Cl)cn1 | ? | 0.9% | ? | ? | 13µM*
O=[N+]([O-])c1cc2c(c([N+](=O)[O-])c1)Nc1ccccc1O2 | . | 14.1µM* | . | 23.1µM* | 13µM*
Cc1nn(C)c(C(=O)Nc2ccn(Cc3c(F)c(F)cc(F)c3F)n2)c1[N+](=O)[O-] | -0.8% | 3.4% | 12.3% | i | 13µM*
COc1ccc(-c2cc3ccccc3oc2=O)cc1NC(=O)c1ccc([N+](=O)[O-])o1 | 9.2µM* | 0.5% | 7.31µM* | ? | ?
O=C(/C=C/Nc1ccc(F)c(Cl)c1)c1ccccc1 | 12.5% | 13.5% | 8.1% | i | i
Cc1nc(Nc2ccccc2)sc1C(=O)c1ccccc1 | -7.9% | 2.9% | ? | i | i
Cc1ccc(-c2noc(CCC(=O)N(C)c3ccccc3C)n2)cc1 | 3.9% | 1.1% | 2.7% | ? | 13µM*
CCOc1ccc(NCc2nnc(SCc3ccccc3Cl)n2-c2ccccc2)cc1 | 20.3% | 22.0%[38.3 µM] | ? | i | 20.6µM*
O=C(NCc1cccs1)c1cc(-c2cccs2)on1 | -4.3% | 1.0%[38.3 µM] | 4.9% | i | i
Cc1ccc2c(c1)C(=O)C(=O)N2CCCOc1ccccc1 | ? | 6.5% | ? | i | i
C=CCn1c(SCc2c(C)noc2C)nc2sc(C)c(C)c2c1=O | ? | 22.9%[38.3 µM] | 23.1µM* | i | i
Cc1ccc(N(CC(=O)Nc2ccc(S(=O)(=O)N3CCOCC3)cc2)S(C)(=O)=O)cc1C | 3.2% | -3.8% | 2.5% | i | 23.1µM*
O=C(COC(=O)c1cc([N+](=O)[O-])ccc1Cl)NCCc1ccccc1 | -3.4% | 0.7% | 1.5% | i | i
c1ccc(-c2csc3ncnc(-n4cnc5ccccc54)c23)cc1 | 13.2% | 0.2% | ? | i | ?
COc1cc(C2NC(=S)NC3=C2CCc2ccccc23)cc(OC)c1OC (stereo not drawn) | -0.6% | 2.7% | 0.3% | i | i
